The text below walks through data of PMC7819943, “Rice protein-binding microarrays: a tool to detect cis-acting elements near promoter regions in rice”.

Whole data set: some 39,000 sequences, median “fluorescence intensity (a.u.)” near 4,300, cut for the highest 2% near 39,000. Shown is part of a subset that was picked to be rich in the highest values.

The assay deals with T1, OsSMF1 (Oryza sativa, UniProt Q6ZLB0 1-436).
T1 sequence: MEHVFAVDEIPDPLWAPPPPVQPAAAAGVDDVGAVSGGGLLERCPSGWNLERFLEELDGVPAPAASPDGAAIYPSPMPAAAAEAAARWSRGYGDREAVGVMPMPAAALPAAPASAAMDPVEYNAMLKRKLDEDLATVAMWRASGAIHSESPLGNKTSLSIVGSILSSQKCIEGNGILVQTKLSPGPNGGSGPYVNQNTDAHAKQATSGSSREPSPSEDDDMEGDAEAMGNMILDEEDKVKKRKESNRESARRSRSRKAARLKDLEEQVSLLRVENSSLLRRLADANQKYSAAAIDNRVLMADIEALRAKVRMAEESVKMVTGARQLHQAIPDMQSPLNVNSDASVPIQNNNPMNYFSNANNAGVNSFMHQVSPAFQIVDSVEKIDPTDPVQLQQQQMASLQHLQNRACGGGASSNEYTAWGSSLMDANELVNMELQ
Put plainly: protein-binding microarray (RPBM); PBS, 2% BSA, 51.3 ng/ul salmon testes DNA, 50 uM zinc acetate, 200 nM TF, 25 C, 1 h; high values mean tight binding. The note with it: protein: recombinant; tags: N-terminal polyhistidine and DsRed monomer fusion (pET32a); chain copies: 2; label: CyDye5-dUTP incorporated in the synthesized complementary strand; 3' TTTTT single-stranded linker to array surface; dsDNA, one strand shown. Summed up:
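The binding signal is fluorescence intensity per feature, in arbitrary units, read on an Axon 4000B scanner. Polyhistidine- and DsRed-tagged transcription factors (N-terminal fusions) from E. coli BL21-CodonPlus were purified on Ni–NTA and applied at 200 nM for 1 h at 25 °C to a double-stranded, BSA-blocked custom Agilent array in buffer with 50 µM zinc acetate.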
With “TTTCTAATTCGTCATTCACCTCTCTCCTCCATCTCTACCCCGGAGTCACCTAGTGCAG”, the binding signal is 3520 fluorescence intensity (a.u.).

Take “ATTGGATGCTGAATTGATGAGTACATACGTATACGTATACCGGAGTCACCTAGTGCAG”: the binding signal was 4160 fluorescence intensity (a.u.).

Regarding “ATGTCTCGTTATCTCCTAAACATGTCATTACACTGGAAACCGGAGTCACCTAGTGCAG”, the binding signal is 3240 fluorescence intensity (a.u.).

“TCCGCCGTCGCCGCTCCGTCCATCGCCCGCCGTCACCGCCCGGAGTCACCTAGTGCAG”: the binding signal was 4040 fluorescence intensity (a.u.).

Turning to “TGATCAAAGGGTTTTACTAAAGGAGTTATGGTCTAATTTTCGGAGTCACCTAGTGCAG”, the binding signal is 64900 fluorescence intensity (a.u.).

With “CTCCGATGGAAGCCACGTCCTGTCCAATTCCCAAACTAACCGGAGTCACCTAGTGCAG”, the binding signal is 4220 fluorescence intensity (a.u.).

Turning to “CACAAGTTCTCCTACGCTGACTCCTCTCTTGGAACTTCAGCGGAGTCACCTAGTGCAG”, the binding signal is 5030 fluorescence intensity (a.u.).

For the sequence “ATATACAGTACACGTTCTTGCCCTCATTGCCACATAGTACCGGAGTCACCTAGTGCAG”, the binding signal was 4020 fluorescence intensity (a.u.).

For “CGGCGAGGCGAACTCAACGGGTACGCAAAGCGAAGAGGAGCGGAGTCACCTAGTGCAG”, the binding signal was 45600 fluorescence intensity (a.u.).

Regarding “GCGCCACGTAGACGCCACGTCAGCCAAAACCGCCCTCCATCGGAGTCACCTAGTGCAG”, the binding signal is 52000 fluorescence intensity (a.u.).

Turning to “TTGACAATGTGGTGCTACAGTAAATATTTGATAATGATGGCGGAGTCACCTAGTGCAG”, the binding signal was 3330 fluorescence intensity (a.u.).

As to “ACGGACGGGCGTCGGCGCGGGCGATGACGGACTGACGACGCGGAGTCACCTAGTGCAG”, the binding signal was 3490 fluorescence intensity (a.u.).

For the sequence “CTCACTGGTATGCTCACCACCACTTTAAGACTGTGTTTGTCGGAGTCACCTAGTGCAG”, the binding signal is 3730 fluorescence intensity (a.u.).

As for “AACTACACACAAAGCCGAGCCAAAGTCTCTAGGTCAAAGTCGGAGTCACCTAGTGCAG”, the binding signal was 20600 fluorescence intensity (a.u.).

In the case of “GCTAGCGCGCATTGACCAAGATCCGATTTGTATGCTAGTGCGGAGTCACCTAGTGCAG”, the binding signal was 4060 fluorescence intensity (a.u.).

Turning to “CCGGAGCCAGTAGTAGCGTTGAGTCGTTGTCGCGAGATGGCGGAGTCACCTAGTGCAG”, the binding signal was 3260 fluorescence intensity (a.u.).

For “GCAATTCACTCCAGTTCACTTTGCCAGCTTGTCTCTCTGACGGAGTCACCTAGTGCAG”, the binding signal is 3520 fluorescence intensity (a.u.).

As for “TTTTAATCCGAGTTTCAGACCACGATGGCCATTTGTTTCGCGGAGTCACCTAGTGCAG”, the binding signal is 3460 fluorescence intensity (a.u.).

On to “TGCACGCACAGCCATCCACAAGCCATGAGCCGGCGCGAGACGGAGTCACCTAGTGCAG”, for which the binding signal was 3640 fluorescence intensity (a.u.).

Take “GCGCGTTGCTGCTGACTCCGGAGCAAAATCGAGCGAGCGCCGGAGTCACCTAGTGCAG”: the binding signal was 3360 fluorescence intensity (a.u.).

As to “GAGTTACCACGAGATGACACGTAGGATAAAGAGCTTTGAACGGAGTCACCTAGTGCAG”, the binding signal was 8600 fluorescence intensity (a.u.).

For “GCACCTTGAATGAATTATCTAGCAAAGCCAGCGTAGACGTCGGAGTCACCTAGTGCAG”, the binding signal is 30200 fluorescence intensity (a.u.).

As to “TTGATGGCGATCTGCGAGGCCGTGCGGGTCACGGAGCGCGCGGAGTCACCTAGTGCAG”, the binding signal was 30900 fluorescence intensity (a.u.).

As for “ATTTCTAATGCCACGTTAACGCCACGTGGAAAGAAGACCGCGGAGTCACCTAGTGCAG”, the binding signal was 17900 fluorescence intensity (a.u.).

Turning to “TCCTTGTCGCGCTGCCATCGCCACCCAATGCCATCGAGCTCGGAGTCACCTAGTGCAG”, the binding signal is 49600 fluorescence intensity (a.u.).

Turning to “TCGGCGGTCGTGGAGGTGGTGGCAGGCGGTCGTGGCGGAGCGGAGTCACCTAGTGCAG”, the binding signal is 3990 fluorescence intensity (a.u.).

For the sequence “TCTCTCTTCACGGGAGGGCAGTGTGGTTTTGGTCGGATTCCGGAGTCACCTAGTGCAG”, the binding signal was 3530 fluorescence intensity (a.u.).

Turning to “GTCTGGCTGCTGATGGTGATGATGCTGACTTGTGACGAGTCGGAGTCACCTAGTGCAG”, the binding signal is 3620 fluorescence intensity (a.u.).

Take “TTCAAGTCCACATGGTGCTGACGTGAAACTGTCACATACACGGAGTCACCTAGTGCAG”: the binding signal is 7250 fluorescence intensity (a.u.).

“TCACGAGCCGACACGTGTCTCCTGACGTGGTACCCTTTCCCGGAGTCACCTAGTGCAG”: the binding signal was 21900 fluorescence intensity (a.u.).

With “CGCGCTGTCTGCACCGCCGCCGCCGCCGCCGGCGGAACCCCGGAGTCACCTAGTGCAG”, the binding signal is 25200 fluorescence intensity (a.u.).

As for “GTTAACAGTAAGTTATTCTTTGAACTCCATATATTTGTTCCGGAGTCACCTAGTGCAG”, the binding signal was 3440 fluorescence intensity (a.u.).

Consider “ACCAGTCCCAAATCAAACAGTCCTACTAGTTGCATTTTGTCGGAGTCACCTAGTGCAG”, for which the binding signal was 47200 fluorescence intensity (a.u.).

Take “GGGCCAAAACAAAGCCAGCGTGCAACCCTCGACAAAGCACCGGAGTCACCTAGTGCAG”: the binding signal was 4110 fluorescence intensity (a.u.).

Consider “TATATCTAGTTTGCTCAGACCTACTGCTATTTCTTTCTGACGGAGTCACCTAGTGCAG”, for which the binding signal is 41200 fluorescence intensity (a.u.).

In the case of “CGGCTTCCCGACGGTGGCGGCGCACGTGGGCGAGGCTGAGCGGAGTCACCTAGTGCAG”, the binding signal was 3800 fluorescence intensity (a.u.).

Consider “AGCAGCGGGCTACAGATTTATAGCCAGCTGTAGCACGGATCGGAGTCACCTAGTGCAG”, for which the binding signal was 33200 fluorescence intensity (a.u.).

Consider “CCCGAGAGCGAACGGCCGTCTGCCACGTCATTTTCGCCGCCGGAGTCACCTAGTGCAG”, for which the binding signal is 29700 fluorescence intensity (a.u.).

With “TTAAATGGTCATTCCTGTGTTTTACAATCATATATCTTACCGGAGTCACCTAGTGCAG”, the binding signal is 3990 fluorescence intensity (a.u.).

As for “CTCCTCCGCCGCCGCCGCTCCCAGCCTGCACGCCGGCCGCCGGAGTCACCTAGTGCAG”, the binding signal is 26200 fluorescence intensity (a.u.).

Consider “CATCGCCGCGCGTGCACCAGAGGACCAGACCGACCGGCGTCGGAGTCACCTAGTGCAG”, for which the binding signal is 50200 fluorescence intensity (a.u.).

For “TTGTCAAATCATGGCGTCATTAGGCTTAAAAGATTCGTCTCGGAGTCACCTAGTGCAG”, the binding signal is 4280 fluorescence intensity (a.u.).
